nsP2pro inh: blocks chikungunya virus nsP2 protease peptide cleavage; Potency, µM (doses to about 24.9 µM), usual class: inhibitors; actives 1.1% (n = 31,000); FRET peptide cleavage, nsP2pro, fluorescence 1 h; Q8JUX6; AID 1964107; also: nearly all actives have a fitted effect of over 60% in size
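Purified recombinant nsP2pro (150 nM final) in 10 mM Tris-HCl pH 8.0 with 0.01% Tween 20 was preincubated 15 min at room temperature with compound (7 concentrations, up to 25 uM). FRET peptide 2 substrate (2.5 uM final) was then added; fluorescence was read after 1 h.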
CHIKV nsP2 cell: cell-based CHIKV nsP2 protease inhibition, secondary; shares compounds with nsP2pro inh; cell-based CHIKV nsP2 protease reporter assay; Potency, µM (series often up to 51.1 µM), actives largely listed as inhibitors; actives 10% (n = 450); AID 1964100; also: nearly all actives have a fitted effect of over 70% in size
CHIKV NSP2 FL: selectivity test for CHIKV nsP2 protease inhibitors: full-length NSP2. shares compounds with nsP2pro inh. Potency, µM (top dose mostly 50.7 µM), usual class: inhibitors. Full-length CHIKV NSP2 protease enzymatic counterscreen. actives 39% (n = 410); also: nearly all actives have a fitted effect of over 65% in size
Furin counterscr: human furin inhibition, counterscreen for nsP2pro inhibitors; actives 6% (n = 410); shares compounds with nsP2pro inh; Potency, µM (series often up to 50.6 µM), most hits filed as inhibitors; Recombinant human furin enzymatic counterscreen, fluorogenic substrate; AID 1964102
nsP2 NS23 pep: selectivity test for CHIKV nsP2 protease inhibitors: endogenous NS2/3 peptide. shares compounds with nsP2pro inh. Purified CHIKV nsP2 protease, endogenous NS2/3 peptide cleavage. Potency, µM (titrated, usually from 51 µM), most hits filed as inhibitors. actives 34% (n = 410). AID 1964103; also: nearly all actives have a fitted effect of over 55% in size
Papain counter: selectivity counter-screen for CHIKV nsP2 protease inhibitors: papain. shares compounds with nsP2pro inh. purified papain protease activity, enzymatic inhibition. Potency, µM (top dose mostly 51 µM), actives largely listed as inhibitors. actives 5% (n = 410)
nsP2pro confirm: CHIKV nsP2 protease inhibition, confirmatory qHTS; Potency, µM (doses to about 25.5 µM), actives largely listed as inhibitors; actives 43% (n = 410); CHIKV nsP2 protease enzymatic activity, qHTS; shares compounds with nsP2pro inh; also: nearly all actives have a fitted effect of over 75% in size
HCV NS3 4A cs: inhibits HCV NS3/4A protease in an nsP2pro selectivity counterscreen; actives 20% (n = 410); shares compounds with nsP2pro inh; HCV NS3/4A protease biochemical counterscreen; Potency, µM (highest dose often 50.9 µM), actives largely listed as inhibitors; also: nearly all actives have a fitted effect of over 55% in size
A number is an active result; 0 = inactive; ? = inconclusive; ! = repeats disagree; [ ] = remark or other dose. The entries come from a sample that favours hits as a whole. Calls follow the shape of the full dose curve.

SMILES	nsP2pro inh	others
O=C(O)c1ccc(-c2ccc3ncnc(NCc4cccs4)c3c2)o1	0
Cn1cccc1C(=O)N1CC[C@H](NC(=O)Nc2ccc(F)cc2F)[C@H]1C(=O)N[C@H](Cc1ccccc1)C(N)=O	0
N#Cc1ccccc1CN1CCNc2nc(CNCc3ccccc3)n(Cc3ccccc3)c2C1=O	0
COCCn1c(C)cnc1CCNS(=O)(=O)c1c(C)nn(C)c1C	10µM
CCN(CC)CCNc1ccc2ncn3c4ccc(O)cc4c(=O)c1c23	0
CCC(=O)O[C@H]1CC[C@H]2[C@@H]3CC[C@H]4CC(=O)[C@H](C)C[C@]4(C)[C@H]3CC[C@]12C	0
Cc1ccc(S(=O)(=O)Nc2cnccc2C(=O)Nc2nc(-c3ccc(F)cc3)cs2)cc1	0
Cc1ccc(S(=O)(=O)c2cnc(SCC(=O)Nc3ccc4c(c3)OCCO4)[nH]c2=O)cc1Cl	0
COc1cccc2c1C(=O)c1c(O)c3c(c(O)c1C2=O)C[C@@](O)(C(=O)CO)C[C@@H]3O[C@H]1C[C@H](N)[C@H](OC2CCCCO2)[C@H](C)O1 (some centres undefined)	0
COc1c(-c2ccc3cc(NS(C)(=O)=O)ccc3c2)cc(-n2ccc(=O)[nH]c2=O)cc1C(C)(C)C	0
O=C(NCCCc1ccccc1)C1CCCCN1Cc1ccc(-c2ccsc2)cc1 (centres undefined)	0
CCOc1cccc(CN2C[C@@H](Oc3ccccc3)C[C@@H]2C(=O)NC)c1	0
Cn1c(=O)cc(N2CCC[C@@H](N)C2)n(Cc2cc(F)ccc2C#N)c1=O	0
C/C=C/C=C/C=C/C(=O)OC1C=C2C(O)OC(=O)[C@]2(O)[C@@]2(C)CCCC(C)(C)[C@H]12 (some centres undefined)	0
O=C(Nc1cccc(Cl)c1)c1cc(-c2ccc[nH]2)n[nH]1	0
Cn1cc(C(=O)N2CCc3[nH]cnc3C2C2CCN(C(=O)C3CCOCC3)CC2)cn1 (centres undefined)	?	CHIKV nsP2 cell=0;CHIKV NSP2 FL=6.5µM;Furin counterscr=0;nsP2 NS23 pep=?;Papain counter=0;nsP2pro confirm=?;HCV NS3 4A cs=9.2µM
CCN(CC1CCCN(CCc2cccc(OC)c2)C1)C(=O)CSC (centres undefined)	0
CN1CC(C(=O)NCc2cccs2)NC1=O (centres undefined)	0
O=C(Nc1ccccc1)c1cnc(N2CCCCC2)c2ccccc12	0
COc1ccc(-c2ccc(Nc3nc(-c4ccncc4)nc4ccccc34)cc2F)cc1F	0
CC(C)c1cccc(C(C)C)c1O	0
N[C@@H](Cc1ccc(O)c(O)c1)C(=O)O	0[0.199 µM]
Cc1ccc(CNc2ncnc3ccc(-c4oc(-c5ccccc5)nc4C)cc23)o1	0
COc1cccc(CN2C[C@@H](CO)[C@H](NC(=O)C3CC3)C2)n1	0
CC(=O)c1ccc(NC(=O)OC[C@H]2C[C@@H]3CCN2C[C@@H]3c2cc(C3CCCC3)nc(-c3ccncc3)n2)cc1	0
SMILES	nsP2pro inh	others
C[C@@H]1CC[C@]2(C)C3(C)CC[C@@]2(OC3=O)[C@@]12C[C@H](c1ccoc1)OC2=O	2.43µM	CHIKV nsP2 cell=0;CHIKV NSP2 FL=7.15µM;Furin counterscr=0;nsP2 NS23 pep=?;Papain counter=0;nsP2pro confirm=2.2µM;HCV NS3 4A cs=1.8µM
O=C(NCc1cccc(F)c1)c1nc2c(o1)CCN(CC1CCCC1)CC2	3.55µM
Cc1cc(C)nc(NC(=S)N2CCN(c3cccc4nccn34)CC2)c1	0
CCCCCCCCCC(=O)OCCN1CCN(CC/C=C2\c3ccccc3Sc3ccc(C(F)(F)F)cc32)CC1	0
N#Cc1ccnc(N2C(=O)CC[C@H]2C(=O)N(c2cncc(F)c2)[C@@H](C(=O)NC2CC(F)(F)C2)c2ccccc2Cl)c1	0
COc1ccc2nc(-c3cccc(C)c3)sc2c1	0
CS(=O)(=O)Nc1ccc(OCC(=O)N2CCN(c3ccc(F)cc3)CC2)nc1	0
COc1ccc(CN2CCc3nc(C(=O)NCCOc4ccccc4)oc3CC2)cn1	3.55µM
CNC(=O)Oc1ccc2c(c1)[C@]1(C)CCN(C)[C@@H]1N2C	4.4µM!	CHIKV nsP2 cell=0;CHIKV NSP2 FL=0;Furin counterscr=0;nsP2 NS23 pep=0;Papain counter=0;nsP2pro confirm=?;HCV NS3 4A cs=0
OCc1ccc(-c2ccc3ncnc(NCCc4cnc[nH]4)c3c2)o1	1.1µM	CHIKV nsP2 cell=21µM;CHIKV NSP2 FL=0;Furin counterscr=0;nsP2 NS23 pep=0;Papain counter=0;nsP2pro confirm=0;HCV NS3 4A cs=10µM
CC(=O)Nc1ccccc1	0
COc1cc(CCO)ccc1O[C@@H]1O[C@H](CO)[C@@H](O)[C@H](O)[C@H]1O	?	CHIKV nsP2 cell=0;CHIKV NSP2 FL=0;Furin counterscr=0;nsP2 NS23 pep=0;Papain counter=0;nsP2pro confirm=?;HCV NS3 4A cs=0
CN(C)c1ccc(-c2nc3ccccc3s2)cc1	0
CN1CCN(c2cc(-c3nc(Nc4ccc(F)c(F)c4)c4ccccc4n3)ccn2)CC1	0
Oc1ccc(C2COc3cc(O)ccc3C2)cc1 (centres undefined)	0
Cn1nc(-c2ccc(C(F)(F)F)cc2)nc2c(=O)n(C)c(=O)nc1-2	0
COc1ccc(CN(Cc2ccccc2)C(=O)c2ccccc2O)cc1	0
Cc1ccc(S(=O)(=O)Nc2cnccc2C(=O)Nc2nc(-c3ccc(Cl)c(Cl)c3)cs2)cc1	0
O=C[C@H](O)[C@@H](O)[C@H](O)[C@H](O)CO[C@@H]1O[C@H](CO)[C@@H](O)[C@H](O)[C@H]1O	0
C=C1/C(=C\C=C2/CCC[C@@]3(C)C2CC[C@@H]3[C@H](C)/C=C\[C@@H](O)C2CC2)C[C@@H](O)C[C@@H]1O (some centres undefined)	0
